Where “and” joins values, the source holds several entries; their conditions need not be identical. Equal entries are not always repeated. The whole screen tested about 5,500 compounds, of which about 2,000 (36%) were called active. Not shown: some 18% with an inconclusive outcome. Cut-off read from the data, not from the text of the source: active = normalized growth mostly below about 0.91 (no sharp cut-off); inconclusive = no clear call, values can overlap the other calls; inactive = mostly above about 0.92. The list shows a part of the results.
Test: chemical genetic growth profiling, strain panel (AID 1159580);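 note: tested at 20 µM; growth read once vehicle control cultures reached saturation at 30 °C; 1 = growth at the plate median or of vehicle wells; lower values mean less growth of the strain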
Details: S. cerevisiae deletion strains, growth OD

Measured: normalized growth

Nc1ccc(C(=O)O)c(O)c1
inactive: locus YAL021C, strain ccr4, stronger effect = lower value 0.972 | locus YAL026C, strain drs2, stronger effect = lower value 1 | locus YAL030W, strain snc1, stronger effect = lower value 1 | locus YBL061C, strain skt5, stronger effect = lower value 0.989 | locus YBR009C, strain hhf1, stronger effect = lower value 1.02 | locus YBR021W, strain FUR4, stronger effect = lower value 1.01 | locus YBR023C, strain chs3, stronger effect = lower value 0.984 | locus YBR171W, strain sec66, stronger effect = lower value 0.98 | locus YBR229C, strain ROT2, stronger effect = lower value 1 | locus YBR231C, strain swc5, stronger effect = lower value 1 | locus YBR279W, strain paf1, stronger effect = lower value 0.996 | locus YCL011C, strain gbp2, stronger effect = lower value 0.991 | locus YCL016C, strain dcc1, stronger effect = lower value 0.965 | locus YCL029C, strain bik1, stronger effect = lower value 0.997 | locus YCL061C, strain MRC1, stronger effect = lower value 0.979 | locus YCL069W, strain vba3, stronger effect = lower value 0.99 | locus YCR088W, strain abp1, stronger effect = lower value 0.997 | locus YDL005C, strain med2, stronger effect = lower value 0.989 | locus YDL035C, strain GPR1, stronger effect = lower value 1.02 | locus YDL040C, strain nat1, stronger effect = lower value 0.99 | locus YDL074C, strain BRE1, stronger effect = lower value 1.01 | locus YDL101C, strain DUN1, stronger effect = lower value 1.01 | locus YDL134C, strain PPH21, stronger effect = lower value 1 | locus YDL185W, strain tfp1, stronger effect = lower value 1 | locus YDL192W, strain arf1, stronger effect = lower value 0.994 | locus YDR001C, strain nth1, stronger effect = lower value 0.989 | locus YDR069C, strain doa4, stronger effect = lower value 1 | locus YDR101C, strain arx1, stronger effect = lower value 1.01 | locus YDR137W, strain rgp1, stronger effect = lower value 0.959 | locus YDR150W, strain NUM1, stronger effect = lower value 1.01 | locus YDR159W, strain sac3, stronger effect = lower value 1.02 | locus YDR162C, strain NBP2, stronger effect = lower value 1.01 | locus YDR195W, strain ref2 0.996 | locus YDR297W, strain sur2, stronger effect = lower value 1.01 | locus YDR318W, strain mcm21, stronger effect = lower value 1.01 | locus YDR334W, strain swr1, stronger effect = lower value 0.98 | locus YDR335W, strain msn5, stronger effect = lower value 0.993 | locus YDR388W, stronger effect = lower value 1 | locus YDR392W, strain spt3, stronger effect = lower value 0.931 | locus YDR502C, strain sam2, stronger effect = lower value 0.998 | locus YEL003W, strain gim4, stronger effect = lower value 1.02 | locus YEL037C, strain rad23, stronger effect = lower value 1 | locus YEL061C, strain CIN8 (second series), stronger effect = lower value 0.994 | locus YEL061C, strain CIN8, stronger effect = lower value 1.01 | locus YER015W, strain faa2, stronger effect = lower value 0.999 | locus YER016W, strain bim1, stronger effect = lower value 1 | locus YER110C, stronger effect = lower value 1 | locus YER111C, strain swi4, stronger effect = lower value 0.984 | locus YER155C, strain BEM2 (second series), stronger effect = lower value 1 | locus YER155C, strain BEM2, stronger effect = lower value 1 | locus YER167W, strain BCK2, stronger effect = lower value 1.01 | locus YFR010W, strain ubp6, stronger effect = lower value 1 | locus YGL078C, strain dbp3, stronger effect = lower value 0.995 | locus YGL086W, strain mad1, stronger effect = lower value 0.997 | locus YGL167C, strain pmr1, stronger effect = lower value 0.992 | locus YGL173C, strain kem1, stronger effect = lower value 0.99 | locus YGL227W, strain vid30, stronger effect = lower value 0.991 | locus YGL240W, strain doc1, stronger effect = lower value 0.997 | locus YGL248W, strain PDE1, stronger effect = lower value 0.999 | locus YGL253W, strain hxk2, stronger effect = lower value 0.978 | locus YGR135W, strain pre9, stronger effect = lower value 0.993 | locus YGR252W, strain gcn5, stronger effect = lower value 0.959 | locus YHR013C, strain ard1, stronger effect = lower value 0.961 | locus YHR027C, strain rpn1, stronger effect = lower value 0.997 | locus YHR030C, strain SLT2, stronger effect = lower value 0.974 and 1.01 and 1.07 | locus YHR079C, strain IRE1 (second series), stronger effect = lower value 1 | locus YHR079C, strain IRE1, stronger effect = lower value 1.02 and 1.04 | locus YHR094C, strain hxt1, stronger effect = lower value 0.997 | locus YHR129C, strain ARP1, stronger effect = lower value 1.01 | locus YHR142W, strain chs7, stronger effect = lower value 0.964 | locus YHR200W, strain rpn10, stronger effect = lower value 0.999 | locus YIL066C, strain RNR3, stronger effect = lower value 1.03 | locus YIL073C, strain SPO22, stronger effect = lower value 1.04 | locus YIL125W, strain kgd1, stronger effect = lower value 1 | locus YIR030C, strain dcg1, stronger effect = lower value 1 | locus YJL092W, strain hpr5, stronger effect = lower value 0.984 | locus YJL095W, strain BCK1 (second series), stronger effect = lower value 0.997 | locus YJL095W, strain BCK1, stronger effect = lower value 0.994 and 1.01 and 1.04 | locus YJL115W, strain asf1, stronger effect = lower value 0.99 | locus YJL129C, strain trk1, stronger effect = lower value 0.968 | locus YJL134W, strain LCB3, stronger effect = lower value 1.01 | locus YJL154C, strain vps35, stronger effect = lower value 0.99 | locus YJL164C, strain tpk1, stronger effect = lower value 1.01 | locus YJL166W, strain qcr8, stronger effect = lower value 0.962 | locus YJL168C, strain set2, stronger effect = lower value 1 | locus YJL187C, strain SWE1 (second series), stronger effect = lower value 1.01 | locus YJL187C, strain SWE1, stronger effect = lower value 0.999 | locus YJR043C, strain POL32, stronger effect = lower value 1.01 | locus YJR066W, strain TOR1, stronger effect = lower value 0.963 and 0.985
